Many of the other results were omitted from the sample, so hits are more common in it than they were.
Tb PGK inh: blocks T. brucei phosphoglycerate kinase; AID 602233; P07378; PGK/GAPDH coupled, Kinase-Glo luminescence, 60 min; Potency, µM (top dose mostly 57.5 µM), inactives show at the top dose activity change, negative = inhibition, usual class: inhibitors; 380,000 tested, 0.043% active; also: potency is read from the fitted curve at half-maximal effect; % is scaled to controls: 0 for no effect and ±100 for the full control effect; nearly all actives have a fitted effect of over 60% in size
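Luminescent ATP detection (Kinase-Glo Plus) follows a 60-minute room-temperature incubation, with wells lacking PGK as controls. Buffer: 100 mM TEA (pH 7.6), 5 mM MgCl2, 0.01% Tween-20. Coupling enzyme GAPDH (100 nM final) supplies unstable 1,3-BPG in-well.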
Tb PFK inh-1: inhibitors of T. brucei phosphofructokinase | O15648 | T. brucei PFK, ADP-Glo luminescence | Potency, µM (series often up to 57.5 µM), without a hit: at the highest dose activity, negative = inhibition, usual class: inhibitors | 330,000 tested, 0.17% active | AID 485367;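 also: potency is read from the fitted curve at half-maximal effect; 0% = uninhibited 1x PFK enzyme wells and -100% = no-enzyme wells; nearly all actives have a fitted effect of over 60% in size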
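Compounds were pin-transferred as a titration series up to 57 uM into substrate buffer (0.5 mM F6P, 0.1 mM ATP, pH 8.0), then 1.25 nM PFK was added and reactions ran 45 min before ADP-Glo detection.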
PI5P4K alpha inh: PI5P4K alpha (human) kinase inhibition. PI5P4Kalpha enzyme, ADP-Glo luminescence, 60 min; hits give low values. max response, %. 330,000 tested, 1.2% active; active = max response of -50% or lower; inconclusive = between -30% and -50%; inactive = -30% or higher; also: value at the top dose of about 77 µM; % is scaled to controls: 0 for no effect and ±100 for the full control effect
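Luminescence from ADP-Glo served as readout of PI5P4Kalpha activity in a qHTS format. Reaction: enzyme, substrate, compound, ATP at 5 microM final, 60 min at RT.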
PI4K2A block: inhibitors of human PI4K2A. activity change, negative = inhibition, % at 76.9 µM. purified PI4K2A, ADP-Glo luminescence, 1 h; hits give low values. AID 1346378. 420,000 tested, 0.13% active; in the data active = activity change below about -50%; inconclusive = mostly about -30% to -49%;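 also: -100% = wells without enzyme as full effect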
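Compounds are screened against recombinant PI4K2A using PI as substrate and ATP, the latter dispensed at 300 microM. Reactions run one hour at ambient temperature before ADP-Glo detection; full inhibition defined by wells lacking enzyme.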
Pin1 inhibitor: human Pin1 inhibition; Pin1 FP peptide displacement, HiFluor488, 10 min; AID 504891; Potency, µM (titrated, usually from 115 µM), inactives show at the highest dose activity, negative = inhibition, usual class: inhibitors; Q13526; 390,000 tested, 0.009% active; active = well fitted inhibition curve with a large enough effect in the polarisation, with a control signal flat, not every such curve was filed as active; inconclusive = small, poorly fitted or top-dose-only effect, or effect the other way, or a change in a side signal; inactive = no such curve, though single readings can be large or run the other way; the % refers to the polarisation; also: potency is read from the fitted curve at half-maximal effect; % is scaled to controls: 0 for no effect and ±100 for the full control effect
Target sequence (Q13526 whole entry, looked up): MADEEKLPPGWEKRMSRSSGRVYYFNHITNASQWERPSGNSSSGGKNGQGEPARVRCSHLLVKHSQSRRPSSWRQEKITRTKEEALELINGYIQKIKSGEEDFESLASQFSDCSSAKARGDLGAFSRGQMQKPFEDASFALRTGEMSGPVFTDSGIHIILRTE
TbPFK ATP: inhibits T. brucei PFK measured by ATP depletion | Tb PFK enzyme, ATP depletion, Kinase-Glo Plus luminescence | shares compounds with Tb PFK inh-1 | 1,100 tested, 47% active | Potency, µM (titrated, usually from 57.5 µM), for inactives: at the highest dose inhibition; calls by dose curve; also: potency is read from the fitted curve at half-maximal effect; nearly all actives have a fitted effect of over 60% in size
Tb PFK inh-2: validation of T. brucei phosphofructokinase inhibitors. shares compounds with Tb PFK inh-1. Potency, µM (series often up to 57.5 µM), for inactives: top-dose activity change, negative = inhibition, usual class: inhibitors. purified T. brucei PFK, ADP-Glo luminescence, 45 min. 1,100 tested, 41% active;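 also: potency is read from the fitted curve at half-maximal effect; plate controls were full PFK enzyme control for no effect and no enzyme control for full effect; nearly all actives have a fitted effect of over 60% in size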
An asterisk follows results filed as active; i = inactive; ? = inconclusive; nt = no result given. Unless noted, calls follow the shape of the dose curve; as a rule, active = well fitted curve in the direction sought with a large enough effect; inconclusive = small, poorly fitted or top-dose-only effect, or another doubt; inactive = no such curve, though single readings can be large; an effect the other way counts as inactive or inconclusive.

SMILES	Tb PGK inh	Tb PFK inh-1	PI5P4K alpha inh	PI4K2A block	Pin1 inhibitor	TbPFK ATP	Tb PFK inh-2
O=C(COc1ccc(Cl)cc1)Nc1cccc(S(=O)(=O)NC2=NCCCCC2)c1	1%	3µM*	0	1	-5%	2.7µM*	6µM*
CCOC(=O)c1ccc(NC(=O)c2cccn(Cc3ccccc3F)c2=O)cc1	-1%	nt	nt	-17	-5%	nt	nt
CC1CN(S(=O)(=O)c2cc(C(=O)NCc3ccncc3)ccc2Cl)CC(C)O1 (stereo unspecified)	-3%	?	-3	-1	-7%	?	?
COc1ccc(OC)c(/C=N/NC(=O)CCc2ccc(O)c(O)c2)c1	-7%	1.7µM*	-22	-13	1%	?	-29%
O=C1NC(=O)C(Nc2ccc(Cl)c(Cl)c2)C(=O)N1	-13%	nt	3	?	-9%	nt	nt
Nc1nc(=S)c2ncn(C3CCCC3)c2[nH]1	-5%	?	-9	-6	-5%	?	?
CC1Cc2cc(/C(O)=C3/C(=O)C(=O)N(CCCn4ccnc4)C3c3cccc([N+](=O)[O-])c3)ccc2O1 (stereo unspecified)	3%	11µM*	5	2	-6%	6.7µM*	21µM*
O=C(Cc1ccc(Cl)c(Cl)c1)N1CCCCC1CN1CCCC1 (stereo unspecified)	nt	nt	nt	-6	nt	nt	nt
CN1C(=S)SC(N(O)C(=O)Nc2ccc(Cl)c(Cl)c2)C1(C)C (stereo unspecified)	-7%	?	16	2	1%	?	?
Cc1ccccc1Cn1cccc(C(=O)Nc2cc(Cl)ccc2C#N)c1=O	0%	nt	nt	0	13%	nt	nt
O=C(COc1ccc(/C=C\[N+](=O)[O-])cc1)N1CCOCC1	3%	?	-2	-11	?	-22%	?
O=C(CN1C(=O)c2ccccc2C1=O)NCCc1c[nH]c2ccc(Cl)cc12	-10%	?	5	0	12%	21µM*	30µM*
Cc1ccc(C)c2nc3sc(C(=O)O)cc3cc12	0%	?	-4	5	3%	-23%	?
O=C(N/N=C\C=C\c1ccco1)C1COc2ccccc2O1 (stereo unspecified)	-6%	24µM*	?	-13	0%	21µM*	?
Cc1ccc(NC(=O)C2=C(c3ccccc3)S(=O)(=O)CCS2(=O)=O)cc1	-7%	?	-14	?	-14%	-25%	?
O=C(CSc1ccc(F)cc1)Nc1ccc2c(c1)C(=O)NC2=O	i	?	-1	-3	-1%	?	?
O=C(Cc1ccc(Br)cc1)N/N=C/c1ccc(-c2cccc(C(=O)O)c2)o1	-13%	11µM*	?	-1	-17%	11µM*	12µM*
O=C(Nc1ccc(Cl)c(Cl)c1)c1ccco1	2%	-4%	7	-1	-3%	nt	nt
CON(C)C(=O)Nc1ccc(Cl)cc1	10%	-11%	nt	0	6%	nt	nt
CCN(CC)C(=O)c1ccc(NC(=O)CCn2nc(-c3ccc(Cl)cc3)c3ccccc3c2=O)cc1	-8%	nt	nt	0	7%	nt	nt
CCCSP(=O)(OCC)SCCC	nt	nt	nt	i	nt	nt	nt
CCOc1ccc2nc(NC(=O)c3cccn(Cc4ccccc4)c3=O)sc2c1	i	nt	nt	0	1%	nt	nt
Cn1cc(C2=C(c3cn(C4CCN(Cc5ccccn5)CC4)c4ccccc34)C(=O)NC2=O)c2ccccc21	nt	nt	nt	3	nt	nt	nt
Cc1ccccc1-c1nn2c(=O)cc(CN3CCN(C(=O)COc4ccccc4Cl)CC3)nc2s1	-3%	nt	nt	2	3%	nt	nt
Cc1cccc(C(=O)NC(Oc2ccccc2)C(Cl)(Cl)Cl)c1 (stereo unspecified)	-1%	-4%	-3	0	?	nt	nt
COc1cc(CNC(=O)CCCC/C=C\C(C)C)ccc1O	nt	1%	nt	nt	nt	nt	nt
Cc1nnc2n1-c1sc(CCC(=O)N3CCOCC3)cc1C(c1ccccc1Cl)=NC2	nt	nt	nt	-2	nt	nt	nt
CCCOc1ccc(/C(O)=C2/C(=O)C(=O)N(CCCn3ccnc3)C2c2ccc(C)o2)cc1 (stereo unspecified)	6%	?	-6	-4	6%	?	30µM*

High-throughput results from PubChem BioAssay.
